# Screens from PubChem BioAssay.
# Shown are actives, neighbours in structure and some others; about 2.4% of the full set was active somewhere.
# Pol beta inh – blocks human DNA polymerase beta activity; P06746; Pol beta primer extension/strand displacement, fluorescence kinetic; Potency, µM (series often up to 114 µM), for inactives: at the highest dose activity change, negative = inhibition, usual class: inhibitors; 1.3% of 340,000 active; AID 485314; further: on the % scale 0 is the no-effect control and ±100 the full control effect
#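 Enzyme-only controls used 10 nM Pol beta; buffer lacking enzyme served as negative control. Compound preincubated 15 min, then 50 nM substrate added; 0 and 10 min reads at room temperature.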
# POLH inh – blocks human DNA polymerase eta activity; Q9Y253; recombinant Pol eta, fluorescent DNA replication assay; Potency, µM (doses to about 114 µM), inactives show at the highest dose activity change, negative = inhibition, usual class: inhibitors; 1.2% of 390,000 active; further: on the % scale 0 is the no-effect control and ±100 the full control effect
#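 Pol eta at 10 nM preincubated with compounds 15 min at room temperature; reaction started with fluorescent substrate (50 nM final) and read kinetically at 0 and 10 min.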
# POLI inh – DNA polymerase iota (human) inhibition; Q9UNA4; Pol iota fluorescent replication assay, 10 min; Potency, µM (top dose mostly 115 µM), for inactives: at the top dose activity, negative = inhibition, most hits filed as inhibitors; AID 588590; 1% of 390,000 active
# Target sequence (Q9UNA4 whole entry, looked up): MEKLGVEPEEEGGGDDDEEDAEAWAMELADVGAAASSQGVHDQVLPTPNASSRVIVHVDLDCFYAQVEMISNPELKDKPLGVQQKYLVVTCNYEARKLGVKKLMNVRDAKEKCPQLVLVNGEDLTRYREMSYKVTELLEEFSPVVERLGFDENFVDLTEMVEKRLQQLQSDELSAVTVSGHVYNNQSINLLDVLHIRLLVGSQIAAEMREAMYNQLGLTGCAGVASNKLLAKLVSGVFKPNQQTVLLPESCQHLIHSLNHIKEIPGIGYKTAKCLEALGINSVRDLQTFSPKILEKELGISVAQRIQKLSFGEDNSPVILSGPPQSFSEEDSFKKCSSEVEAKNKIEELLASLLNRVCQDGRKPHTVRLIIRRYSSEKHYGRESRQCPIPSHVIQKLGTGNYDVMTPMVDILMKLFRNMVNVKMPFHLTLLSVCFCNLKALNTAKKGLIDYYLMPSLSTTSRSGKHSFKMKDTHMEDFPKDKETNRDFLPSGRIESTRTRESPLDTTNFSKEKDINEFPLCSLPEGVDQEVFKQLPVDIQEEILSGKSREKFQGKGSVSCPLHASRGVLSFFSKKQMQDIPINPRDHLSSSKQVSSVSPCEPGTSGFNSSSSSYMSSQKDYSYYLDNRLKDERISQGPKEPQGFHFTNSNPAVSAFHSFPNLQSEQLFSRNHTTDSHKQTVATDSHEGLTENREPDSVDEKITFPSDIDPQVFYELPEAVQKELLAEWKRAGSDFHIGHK
#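 Pol iota at 10 nM preincubated 15 min with compounds at room temperature; reaction started with fluorescent substrate, 50 nM final. Fluorescence read kinetically at 0 and 10 min; buffer-only wells as negative control.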
# POLK inh – inhibitors of human DNA polymerase kappa | purified Pol kappa, fluorescent DNA synthesis assay, 10 min | Potency, µM (doses to about 107 µM), without a hit: at the highest dose activity, negative = inhibition, actives largely listed as inhibitors | 0.53% of 400,000 active | AID 588579; further: on the % scale 0 is the no-effect control and ±100 the full control effect
#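 10 nM Pol kappa was preincubated with compounds for 15 min at room temperature. Reaction started with 50 nM (final) substrate. Fluorescence read kinetically at 0 and 10 min.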
# APEX1 inh – inhibitors of human APE1 endonuclease. AID 2517. 0.35% of 350,000 active. recombinant APE1, TAMRA/BHQ-2 abasic DNA cleavage fluorescence. Potency, µM (highest dose often 65.8 µM), inactives show top-dose activity change, negative = inhibition, usual class: inhibitors;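 further: plate controls were vehicle for no effect and reference inhibitor for full effect; nearly all actives have a fitted effect of over 55% in size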
#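 Incision of a quenched TAMRA/BHQ-2 THF abasic-site duplex (50 nM) by 0.75 nM APE1, after 15 min compound preincubation, measured as fluorescence increase over three 60 s reads. Values normalized to buffer, DMSO and NSC13755 control wells.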
# GLS inh – inhibitors of human glutaminase (GLS) | O94925 | GLS enzymatic activity, qHTS titration | Potency, µM (top dose mostly 45.5 µM), without a hit: at the highest dose activity change, negative = inhibition, usual class: inhibitors | 0.21% of 410,000 active; further: on the % scale 0 is the no-effect control and ±100 the full control effect
#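 Coupled fluorescence readout: glutamate oxidase/HRP/Amplex Red detect glutamate formed by hKGA from L-glutamine (1 mM solution added). Buffer 45 mM KH2PO4 pH 8.2, 0.02% Tween-20; reads at t0 and 30 min RT.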
# Starred values were filed as active, the others as inactive; ? = inconclusive; . = no result shown; [ ] = remark or other dose. The call rests on the fitted dose curve; in most records, active means well fitted curve in the direction sought with a large enough effect; inconclusive means small, poorly fitted or top-dose-only effect, or another doubt; inactive means no such curve, though single readings can be large; an effect the other way counts as inactive or inconclusive. Potency means the concentration at half of the fitted maximal effect.
SMILES,Pol beta inh,POLH inh,POLI inh,POLK inh,APEX1 inh,GLS inh
CC1=C(C(=O)N(C(C)C)C(C)C)CC(CC(=O)NCCCN(C)C)C(=O)N1Cc1ccc(F)cc1 (stereo unspecified),.,.,.,.,.,1%
COc1ccc2cc(C(=O)Nc3ccccc3)sc(=O)c2c1OC,22µM*,?,18%,?,1%,1%
Cc1ccc(S(=O)(=O)Nc2ccc(-n3cnnn3)cc2)cc1,3%,-17%,?,-8%,-22%,1%
O=C1/C(=C\c2ccc(O)c(O)c2)Oc2c1ccc(O[C@@H]1O[C@H](CO)[C@@H](O)[C@H](O)[C@H]1O)c2O,.,.,22µM*,32µM*,?,.
Cc1occc1C(=O)NCc1ccco1,32µM*,?,?,-30%,?,3%
Cc1ccc(OCCCCn2nnc3sc4c(c3c2=O)CCC(C)C4)cc1 (stereo unspecified),25µM*,.,-25%,-24%,.,5%
O=C(NCCc1ccc(Cl)cc1)C1COc2ccccc2O1 (stereo unspecified),-29%,-13%,50µM*,-19%,49%,-7%
COCc1cc(C)n(CC(=O)Nc2ccc(N3CCOCC3)c(Cl)c2)c(=O)c1C#N,-3%,-12%,56%,-9%,16%,7%
C(=N\Nc1nc(-c2ccccc2)cs1)/c1cccnc1,1%,-20%,-10%,-9%,21%,-6%
CCN(CC)c1nc(Nc2ccc([N+](=O)[O-])cc2)nc(N(CC)CC)n1,-3%,-17%,-13%,-16%,0%,-4%
COc1ccc(/C=N\NC(=O)c2ccc(=O)[nH]n2)cc1O,13µM*,-10%,32µM*,?,6%,?
CCc1cc2cc3c(cc2nc1SCC(=O)Nc1nccs1)OCO3,0%,8%,71µM*,-2%,4%,0%
Fc1cccc(Cl)c1CNc1ccc(N2CCCC2)cc1,11%,-14%,100%,-9%,-1%,7.9µM*
COc1ccc(-c2c[n+]3c4n2CCCCC4=C(c2ccc(Br)cc2)C3)cc1,25µM*,1%,?,-2%,8%,-16%
Nc1ccc(C(=O)O)cc1,.,-13%,35%,14%,-7%,2%
O=C(c1ccc(COc2ccc(F)cc2)o1)n1cc(Br)cn1,22µM*,79µM*,?,-34%,?,0%
COc1cc2[nH]c(=O)n(CCC(=O)N3CCN(c4cc(Cl)ccc4C)CC3)c(=O)c2cc1OC,-8%,-10%,17%,4%,3%,-15%
Cc1cc(C)c2nc(Cl)c(CN(Cc3ccco3)C(=O)Nc3ccccc3C)cc2c1,1%,-7%,89µM*,-8%,-1%,5%
COc1cccc(CNC(=O)CCn2cnc3ccccc3c2=O)c1,14µM*,-10%,?,-5%[60.1 µM],.,-10%
Cc1cc(C)nc(NC(=O)CSc2nn(-c3ccccc3)c(=S)s2)n1,40µM*,10%,?,1%,-5%,-3%
COc1cc(Cl)c(C)cc1NC(=O)c1ccccc1NC(=O)CN1CCOCC1,?,79µM*,?,?,-27%,2%
O=S(=O)(Nc1ncnc2sc3c(c12)CCC3)c1ccc(Cl)s1,-2%,35µM*,?,0%,7%,13%
CCOc1ccc(NC(=O)CN2C(=O)c3ccccc3Sc3ccc(C(=O)OC)cc32)cc1,79µM*,?,4%,-1%[60.1 µM],.,-9%
CCNc1ccc(S(=O)(=O)N(C)C)cc1NCC(=O)Nc1ccc(F)c(Cl)c1,-26%,-17%,89µM*,-10%,-6%,24%
CCN(CC(=O)Nc1c(F)cccc1F)C(=O)c1ccc(=O)n(C)n1,.,-3%,33%,2%,.,5%
SMILES,Pol beta inh,POLH inh,POLI inh,POLK inh,APEX1 inh,GLS inh
O=C(N/N=C\c1ccco1)c1cncc(Br)c1,-22%,.,.,.,-1%,.
O=C(/C=C\Nc1ccccn1)c1ccccc1,-10%,-21%,-8%,-8%,3%,-14%
O=C1NC(=S)N/C1=C/c1ccc(-c2c(Br)cc([N+](=O)[O-])cc2Br)o1,8.9µM*,.,.,.,-11%,.
Cc1ccccc1OCc1cc(=O)n2c(-c3ccccc3)csc2n1,25%,-5%,12%,-9%,.,14%
CCOc1ccc(S(=O)(=O)Nc2ccc3oc(C)c(C(=O)OCCOC)c3c2)cc1,-24%,-24%,12%,-7%[60.1 µM],.,0%
Cc1ccc(C)c(NC(=O)c2nc(S(=O)(=O)Cc3ccc(F)cc3)ncc2Cl)c1,32µM*,89µM*,?,-6%,.,-1%
Cc1ccc(-c2ccc(/C=N/N3C(=O)C4C5C=CC(CC5)C4C3=O)o2)c([N+](=O)[O-])c1 (stereo unspecified),5%,-6%,11%,-15%,-5%,-10%
CCCOc1ccc(C(C)=O)cc1CSc1nc(O)cc(=O)[nH]1,?,-5%,35µM*,?,-1%,-1%
O=C(Nc1cccc(Cl)c1)c1cc2c(=O)n3ccccc3nc2s1,18%,-14%,14%,9%,-7%,0%
CCCCC(CC)CNC(=O)c1ccc2c(c1)OCO2 (stereo unspecified),21%,-18%,-10%,-9%[60.1 µM],0%,1%
COc1ccc(NC(=O)c2cc(-c3cc(C)cc(F)c3)n[nH]2)cc1OC,.,.,.,.,.,3%
NNC(=O)c1nc[nH]c1C(=O)Nc1ccccc1,9%,-8%,13%,21%,33%,12%
CCc1cc2cc(C(=O)Nc3ccc(F)cc3)sc2s1,56µM*,?,?,-5%,1%,-12%
c1coc(CSSCc2ccco2)c1,.,20µM*,?,8.9µM*,5%,-11%
COc1cc(/C=C/C(=O)OCC(=O)Nc2ccc(S(N)(=O)=O)cc2)ccc1O,1%,50µM*,?,?,-10%,-8%
COc1cc([N+](=O)[O-])ccc1NC(=S)N1CCOCC1,-6%,-12%,50%,-1%,23%,5%
Fc1cccc2sc(Nc3nnc(-c4ccco4)o3)nc12,18µM*,?,?,-28%,0%,18%
O=C(Nc1ccc(F)cc1)C(c1ccccc1)N1CCN(CC(=O)N2CCOCC2)CC1 (stereo unspecified),.,3%,5%,-6%,16%,0%
